Compound activity from PubChem.
KKLEB tox – counter-screen for CF NF-kB inhibitors: cytotoxicity | KKLEB CF airway cells viability, ATPlite luminescence, overnight; active compounds read low; cells stimulated with P. aeruginosa culture filtrate | activity change (cytotoxicity), % at 5 µM | hit rate 0.36% among 360,000 | AID 602141;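 active means corrected activity change at or below -50% at 5 µM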
CF NFkB inh – blocks PAF-induced NF-kB reporter in cystic fibrosis cells; AID 588850; inhibition, % at 5 µM; KKLEB NF-kB-GFP reporter, GFP fluorescence overnight; hit rate 0.86% among 360,000;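 active means at least 50% inhibition at 5 µM, scaled per plate between neutral and stimulator controls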;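 further: PAF is a Pseudomonas aeruginosa culture filtrate used as stimulus; plate controls were PAF-stimulated DMSO wells for no effect and unstimulated DMSO wells for full effect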
HIF-2a inh – HIF-2a inhibition; AID 624352; 786-0 RCC cells HIF-2a reporter, luciferase luminescence, overnight; hit rate 0.72% among 360,000; inhibition, % at 18.8 µM;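 active means inhibition of the luminescence signal of 40% or more relative to plate controls, in a single-dose primary screen at 18.75 µM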
Peg3 promoter – inhibitors of Peg3 promoter | HeLa PEG-Prom luciferase reporter, luminescence, overnight | inhibition, % at 20 µM | hit rate 1.7% among 360,000;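 active means inhibition of at least 50% at 20 µM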
TWEAK Fn14 block – blocks TWEAK-Fn14 interaction in a reporter cell assay. TWEAK-stimulated Fn14 reporter cells, luciferase luminescence, 8 h. inhibition, % at 10 µM. hit rate 2% among 360,000. AID 1159606; in the data active means inhibition above about 50%
TROY NFkB inh – TROY signaling inhibition; Q293 LMP1-TROYcd NF-kB luciferase reporter, 4 h; inhibition, % at 10 µM; hit rate 0.98% among 360,000;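 active means compounds whose plate-normalised and pattern-corrected inhibition of the luciferase reporter signal at the single screening dose is 50% or more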
Numbers without * were called inactive; x = no result given. Compounds with a hit are over-represented: about 4% of the library has one in this group of screens.

SMILES	KKLEB tox	CF NFkB inh	HIF-2a inh	Peg3 promoter	TWEAK Fn14 block	TROY NFkB inh
CCc1cc(C(=O)N2CCN(c3ncc(C(F)(F)F)cc3Cl)CC2)sc1C	-2.7	-2.3	-4.2	12.0	55.6*	35.3
CCCCOc1ccc(C)cc1CN(CCO)CCO	-14.6	3.0	13.6	0.6	-17.8	-6.2
CC(C)(C)c1ccc(-c2nnc3sc(-c4ccccn4)nn23)cc1	11.4	6.2	11.2	19.4	73.9*	71.9*
N/C(=N\N=C/c1ccc(Br)cc1)N/N=C\c1ccc(Br)cc1	-1.9	-38.3	-17.1	101.5*	-43.3	7.0
CCCCOc1ccc(C(=O)NCC(=O)OCCCOC(=O)CNC(=O)c2ccc(OCCCC)cc2)cc1	10.7	-9.0	-1.2	8.7	-2.7	-8.6
O=C(NCc1ccccc1)C1=C[C@H](C2CCCCC2)C[C@H](OCCCCO)O1	-21.4	15.7	-10.1	0.3	-8.7	-28.8
CCCCOCCCNC(=O)C[C@@H]1C[C@@]2(C(=O)OC)CC(C)(C)CC=C2N(Cc2cccc3ccccc23)C1=O	x	x	-6.9	x	x	x
CCN1CCN(Cc2ccc(NC(=O)c3ccc(C)c(NC(=O)c4ccnnc4)c3)cc2C(F)(F)F)CC1	-18.8	45.9	20.8	6.2	-21.3	-5.0
COc1ccc(C(=O)SC2=NCCS2)cc1	9.6	-7.3	14.6	5.3	53.6*	34.0
Cc1ccc(CNC(=O)CNC(=O)c2ccc(C(C)(C)C)cc2)n1C	0.5	-1.0	-38.6	-7.0	9.0	-20.9
C=C1C(=O)[C@]23C[C@H]1CCC2[C@@]1(C)C(C[C@@H]3O)[C@](C)(C(=O)O)C[C@H](O)[C@@H]1O (some centres undefined)	15.9	-12.0	7.9	-0.8	-9.3	-29.0
CSc1ccccc1CNc1nc(NCC2CC2)nc2ccsc12	-16.3	15.4	26.2	29.4	28.9	51.5*
O=c1c2cc(NC(=S)NCCCN3CCC(Cc4ccccc4)CC3)ccc2nc2n1CCCCC2	-18.8	23.6	10.2	94.0*	-4.0	18.4
Cc1cc(C)cc(NC(=O)CCC(=O)Nc2nnc(C(C)C)s2)c1	-2.6	13.3	18.2	4.4	-11.5	0.5
Cc1c(CN(C)C)c2c(n1C)C(=O)c1ccc(Br)cc1-2	-2.6	5.6	11.6	6.1	-28.5	-8.5
Cc1cccc(C)c1C(O)c1ncc(-c2ccccc2Cl)[nH]1 (centres undefined)	1.5	18.9	-5.4	3.3	11.1	8.3
Cn1cnc(C(=O)N2CCc3ccccc3C2)c1C(=O)N1CCc2ccccc2C1	9.0	-34.0	-1.9	3.4	-6.8	-8.1
O=C1C(F)=CC(COC(c2ccccc2)(c2ccccc2)c2ccccc2)OC1n1cc(F)c(=O)[nH]c1=O (centres undefined)	-82.3*	90.5*	87.3*	98.1*	108.6*	45.7
O=C(Nc1ccc(-c2nc3cc(Cl)ccc3o2)cc1)C1CCCO1 (centres undefined)	-4.1	-5.4	-199.0	-330.1	50.2*	9.9
CCCCCOc1ccc(CN2CCOCC2)cc1Cl	9.0	-17.1	-185.2	-230.7	-2.6	15.8
Cc1oc2cc3oc(=O)cc(C)c3cc2c1C	-4.0	-16.9	-165.3	-257.2	0.2	-38.9
CCc1nc2ccc(C(=O)NC3CCN(Cc4ccccc4)CC3)cn2c1N(C)Cc1cc2ccccc2s1	-8.5	31.1	-4.0	93.5*	29.3	36.2
O=C(OCc1nc2scc(-c3ccccc3)c2c(=O)[nH]1)c1cc([N+](=O)[O-])ccc1Cl	8.2	-6.5	2.2	26.3	63.0*	32.6
Cc1cccc(C(=O)NNC(=O)C2CC2)c1	-7.2	23.8	4.8	5.2	-18.7	-4.2
O=S(=O)(Nc1nc2ccccc2nc1NCc1ccco1)c1ccc(Cl)cc1	1.2	-1.8	-3.2	25.4	18.4	-3.3
SMILES	KKLEB tox	CF NFkB inh	HIF-2a inh	Peg3 promoter	TWEAK Fn14 block	TROY NFkB inh
COCCN1C[C@@H](CO)O[C@@H](n2cnc3c(N4CCN(CCO)CC4)ncnc32)C1	-9.7	-0.6	-43.7	-21.3	-16.9	-25.6
COc1cccc(Nc2nc(NCC3CCCO3)c3ccccc3n2)c1 (centres undefined)	-17.1	-12.2	-2.5	24.3	88.5*	43.2
O=C(Nc1cccnc1)c1cc(-c2ccc3c(c2)OCO3)on1	-25.5	-1.9	-171.2	3.3	76.8*	36.5
COc1ccc(S(=O)(=O)N2CCc3cc(OC)c(OC)cc3C2)cc1	8.3	-7.1	7.4	-7.5	6.5	2.0
CCC1C(=O)C(C)(C)C(=O)OC1c1ccc([N+](=O)[O-])cc1 (centres undefined)	4.3	-16.5	15.1	-2.1	0.7	12.6
CCC(=O)Nc1cc2nn(-c3ccc(OC)cc3)nc2cc1C	-3.9	-2.6	-150.7	-159.3	69.7*	56.7*
CC(=O)Nc1nc(C)c(-c2csc(Nc3cccc([N+](=O)[O-])c3)n2)s1	-39.3	85.5*	-30.8	46.7	59.1*	37.5
O=C(NC1CCCCC1)C(c1ccncc1)N(Cc1ccc(F)cc1)C(=O)c1ccccn1 (centres undefined)	16.6	-17.3	17.8	9.2	5.5	-18.2
COc1cccc2c1C(=O)O/C2=C/c1ccc2c(c1)OCO2	-72.8*	42.2	-191.2	-31.0	62.8*	-10.1
Cc1ccc(CN2CCN(Cc3ccc(O)cc3)CC2CCO)o1 (centres undefined)	4.2	0.7	13.9	1.8	3.1	13.9
Cc1nc2ccc(NC(=O)c3cccs3)cc2c(=O)n1Cc1ccc(Cl)cc1	-4.2	-8.1	-66.1	21.9	82.9*	69.9*
CC(C)CN(C(=O)c1cccc(Cl)c1)c1c(N)n(Cc2ccccc2)c(=O)[nH]c1=O	8.3	-5.9	13.3	21.9	11.9	3.5
COCCN(C(=O)COC(=O)c1ccc(Br)o1)c1c(N)n(Cc2ccccc2)c(=O)[nH]c1=O	12.7	-43.7	17.7	-5.8	2.2	-2.3
Oc1ccccc1-c1cc(-c2cccc(F)c2)n[nH]1	10.5	-28.3	-240.5	-271.6	9.5	-47.3
CCCOc1ccccc1/C=C1/C(=O)ON=C1C	3.1	-22.6	22.3	22.8	1.8	-14.2
Oc1ccc(Cl)cc1Nc1nc(NCC2CCCO2)c2ccccc2n1 (centres undefined)	-14.1	-40.0	-24.6	6.9	71.8*	51.2*
Cn1c(=NC(=O)CCl)sc2ccccc21	-85.6*	94.5*	-80.6	34.8	40.6	6.5
Cc1sc2ncnc(N3CCC(C(=O)NNC(=O)COc4cccc(C(F)(F)F)c4)CC3)c2c1C	16.0	6.4	14.4	24.1	56.0*	49.6
CC(=O)Nc1ccc(C(=O)OCC(=O)c2cccc([N+](=O)[O-])c2)cc1	-1.1	13.8	5.7	-4.7	14.1	-20.6
